Measured values from ChEMBL document CHEMBL1201862, “PubChem BioAssay data set” (2004).
The whole screen tested about 58,000 sequences, of which about 3,500 (6%) were called active. Rule as the data show it: active = GI50 up to about 1.1 µM and inactive = higher. A selection follows. Results with a measured potency or affinity are listed apart.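 48-hour exposure; five concentrations; linearly interpolated endpoints. GI50: concentration for 50% inhibition of growth.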

What follows are substances tested on SN12C (assay: NCI tumour cell line growth inhibition, 48 h).

Row | Substance | GI50
1 | [Bis(aminomethyl)pentamethylenesilane]dichloropaltinum(II), CHEMBL2146202 | 1.87 µM
2 | [Bis(aminomethyl)pentamethylenesilane]tetrachloropaltinum(IV), CHEMBL2146204 | 2 µM
3 | [Bis(aminomethyl)tetramethylenesilane]tetrachloropaltinum(IV), CHEMBL2146189 | 2.64 µM
4 | cis-Bis[[(trimethylsilyl)methyl]amino]tetrachloroplatinum(IV), CHEMBL2146191 | 13.1 µM
5 | [Bis(aminomethyl)dimethylsilane]tetrachloroplatinum(IV), CHEMBL2146190 | 8.45 µM
6 | mu-(1,7-nanodiamine-N,N')bis-(cis-aminedichloroplatimum (II)), CHEMBL2146215 | 0.387 µM
7 | [Bis(aminomethyl)tetramethylenesilane]dichloropaltinum(II), CHEMBL2146205 | 23.9 µM
8 | [Bis(aminomethyl)dimethylsilane]dichloroplatinum (II), CHEMBL2146201 | 32.4 µM
9 | [Bis(aminomethyl)diethylsilane]tetrachloroplatinum(IV), CHEMBL2146203 | 2.34 µM
10 | [Bis(aminomethyl)ethylmethylsilane]tetrachloroplatinum(IV), CHEMBL2146192 | 4.25 µM
11 | CISPLATIN, CHEMBL11359 | 4.83 µM
